# Experimental data as given in publication PMC4336329 (PLoS ONE, 2015).
# The campaign covered roughly 310,000 compounds. About 14,000 (4.5%) showed an effect of 50% or more. The effect is printed as a negative number. This is one part of a sample in which strong results are shown more often than they occur.
# Molecular target: human ether-à-go-go-related gene (hERG) potassium channel (human, UniProt Q12809)
# Assay: primary screen, population patch clamp on CHO cells stably expressing hERG; higher = less effect of the substance
# 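Note: peak tail current of the secondary pulse compared with the same well before compound.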
# human ether-à-go-go-related gene (hERG) potassium channel, sequence (Q12809 whole entry, looked up): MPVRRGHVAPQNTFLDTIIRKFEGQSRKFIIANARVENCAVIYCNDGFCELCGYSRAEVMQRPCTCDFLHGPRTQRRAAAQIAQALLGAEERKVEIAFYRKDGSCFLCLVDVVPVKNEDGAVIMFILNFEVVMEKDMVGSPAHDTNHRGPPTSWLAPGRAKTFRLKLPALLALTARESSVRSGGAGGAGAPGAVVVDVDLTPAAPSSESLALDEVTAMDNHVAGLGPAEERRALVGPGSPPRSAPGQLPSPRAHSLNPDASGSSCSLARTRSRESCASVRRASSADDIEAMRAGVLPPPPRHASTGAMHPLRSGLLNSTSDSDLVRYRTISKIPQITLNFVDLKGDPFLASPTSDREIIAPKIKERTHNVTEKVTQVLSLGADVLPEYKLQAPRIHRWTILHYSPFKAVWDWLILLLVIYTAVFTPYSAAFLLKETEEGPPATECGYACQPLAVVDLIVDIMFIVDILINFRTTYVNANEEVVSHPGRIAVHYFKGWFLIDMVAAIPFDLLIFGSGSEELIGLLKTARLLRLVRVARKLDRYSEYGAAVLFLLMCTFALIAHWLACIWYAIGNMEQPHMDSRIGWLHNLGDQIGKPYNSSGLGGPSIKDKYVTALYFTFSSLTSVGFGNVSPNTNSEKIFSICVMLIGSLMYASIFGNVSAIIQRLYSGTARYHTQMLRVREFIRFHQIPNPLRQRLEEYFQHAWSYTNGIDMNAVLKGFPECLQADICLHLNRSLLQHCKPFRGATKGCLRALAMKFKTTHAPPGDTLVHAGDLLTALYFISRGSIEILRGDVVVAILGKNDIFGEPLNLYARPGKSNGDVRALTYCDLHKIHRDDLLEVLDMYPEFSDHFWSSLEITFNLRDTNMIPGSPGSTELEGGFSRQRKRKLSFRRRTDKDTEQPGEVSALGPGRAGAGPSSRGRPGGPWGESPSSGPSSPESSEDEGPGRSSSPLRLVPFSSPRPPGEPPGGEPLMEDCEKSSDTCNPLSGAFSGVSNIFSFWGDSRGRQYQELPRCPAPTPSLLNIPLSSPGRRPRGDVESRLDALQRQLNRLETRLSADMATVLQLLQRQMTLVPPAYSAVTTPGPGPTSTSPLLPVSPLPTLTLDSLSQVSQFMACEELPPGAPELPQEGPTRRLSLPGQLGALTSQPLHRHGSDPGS
row,SMILES,"hERG current change (%, negative = inhibition) at 10uM [%]"
1,CCN(CC1CCCN(CCc2cccc(OC)c2)C1)C(=O)c1ccoc1C (centres unmarked),-62.8
2,CCOC(=O)N1CCC(NCCNC(=O)c2ccc(Cl)cc2)CC1,-57.8
3,COC(=O)CCSc1cc(NCCOC(C)=O)c([N+](=O)[O-])c2nonc12,-25.6
4,CCn1cc(/C=C/C(=O)Nc2ccc(C)cc2Br)cn1,-30.7
5,CN1CCN(CC(=O)Nc2ccc(OCc3ccccc3)cc2)CC1.Cl,-9.11
6,NC(N)=Nc1nc(-c2ccccc2)c2cc(F)ccc2n1,-66.2
7,c1ccc(CSc2ccc3nnc(-c4ccccn4)n3n2)cc1,-69.5
8,CC(=O)c1c(-c2ccc(C)cc2)nc2c3ccccc3ccn12,10.2
9,COc1ccc(CN2CCN(CC(=O)Nc3ccccc3C(=O)NC3CC3)CC2)cc1F,-91.3
10,CC(C)CC(=O)N1CCC(N2CCN(c3ccccc3)CC2)CC1,-12
11,O=C(NC(=S)N1CCN(Cc2ccccc2)CC1)c1ccccc1,6.47
12,CCCOc1ccc(C2c3c(oc4cc(C)c(C)cc4c3=O)C(=O)N2CCCN(C)C)cc1OCC (centres unmarked),7.65
13,Cc1ccccc1N(CC(=O)NC1CCCC1)C(=O)CS(=O)CC(=O)Nc1ccc2c(c1)OCO2 (centres unmarked),-8.74
14,Cc1ccc2nc(N3CCN(c4ccccc4F)CC3)c(C=O)c(=O)n2c1,-70.1
15,CCn1c(CSCc2ccc(F)cc2)nnc1SCC(=O)N1CCN(c2ccccc2)CC1,-58.6
16,O=C(Nc1nnc(Cc2ccccc2)s1)Nc1ccccc1F,11.1
17,Cc1ccc(-c2csc(NC(=O)CSc3nc(C)cc(=O)[nH]3)n2)cc1,1.07
18,CC1CCN(S(=O)(=O)c2ccc(NC(=O)CN3CCN(c4ccccc4)CC3)cc2)CC1,-58.2
19,CC(C)C(=O)N1CCN(c2nc(-c3ccc(Cl)cc3)cs2)CC1,-82.5
20,CC(=O)c1sc(N2CCOCC2)nc1-c1ccccc1,-6.27
21,COc1ccc(CCNC(=O)c2cc3c(=O)n4cccc(C)c4nc3n(CCCN3CCOCC3)c2=N)cc1,-76.2
22,Cc1cccc(NC(=O)Nc2ccc(Cl)c(Cl)c2)n1,9.38
23,CC1(c2ccc(OC(F)F)cc2)NC(=O)N(CC(=O)Nc2cccc(F)c2)C1=O (centres unmarked),2.79

row,SMILES,"hERG current change (%, negative = inhibition) at 10uM [%]"
1,COc1ccc(-n2c(Cc3cccn3C)nnc2SCC(=O)Nc2ccccc2)cc1,-19.5
2,CCOC(=O)c1cccnc1SC(CC)C(=O)NCc1ccco1 (centres unmarked),-31.5
3,CCCCCCCCC1=NCCc2c1[nH]c1ccccc21.Cl,-79.2
4,CCN(CC(=O)Nc1cccc(OC)c1)CC(=O)Nc1ccc(C)cc1Cl,-10.4
5,CSc1ccc(/C=C/C(=O)NC(=O)c2ccccc2O)cc1,11.3
6,CCOC(=O)c1[nH]c(C)c(C(=O)OCC(=O)N(C)C2CCS(=O)(=O)C2)c1C (centres unmarked),29
7,CC(C)(C)c1nnc(NC(=O)NS(=O)(=O)c2ccccc2)s1,19.7
8,COc1ccc(NC(=O)CN(C)CC(=O)Nc2cccc(C(C)=O)c2)cc1,18.5
9,CN(Cc1ccccc1)C(=O)CNC(=O)Cn1cnc2ccccc2c1=O,-7.88
10,CC1CCN(C(=O)c2cc3ccccc3c(=O)o2)CC1,5.74
11,COc1ccc(CC(=O)Nc2cc(C)on2)cc1OC,2.2
12,Cc1c(C)c2cc(Cl)c(OCC(=O)NCCCn3ccnc3)cc2oc1=O,-2.59
13,O=[N+]([O-])c1ccc(CN2CCCCCC2)cc1,-32.8
14,O=C(Nc1cccnc1)c1ccc(Cl)c(Cl)c1,10.3
15,COC(=O)C1=C(C)N(Cc2cccnc2)C(=O)/C1=C\c1sccc1C,-79.2
16,Cc1cc(=O)oc2cc(NC(=O)C3CC(=O)N(Cc4ccccc4)C3)ccc12 (centres unmarked),5.29
17,CC(C)CN(C(=O)COC(=O)c1cccc2ccccc12)c1c(N)n(Cc2ccccc2)c(=O)[nH]c1=O,6.01
18,COC(=O)C1=C(C)Nc2ncnn2C1c1ccco1 (centres unmarked),6.44
19,CCCC(=O)N(CCN1CCOCC1)c1nc2c(C)cccc2s1.Cl,-7.14
20,Cc1c(Cl)cccc1NC(=S)N(CCCN1CCOCC1)Cc1cccs1,-26.5
21,COc1ccc(Nc2nnc(-c3ccc(C(=O)NCCO)cc3)c3ccccc23)cc1,-4.6
22,CN(C)CCN(C(=O)c1cccc(N2C(=O)CCC2=O)c1)c1nc2ccc(Br)cc2s1.Cl,-48.7
23,O=C(NCc1ccccc1)C1CCCN(S(=O)(=O)c2cccs2)C1 (centres unmarked),-0.56

row,SMILES,"hERG current change (%, negative = inhibition) at 10uM [%]"
1,CN(C)S(=O)(=O)c1cccc(NC(=O)Cn2cc(C(F)(F)F)cc(Cl)c2=O)c1,3.98
2,CC(C)C(CCNC1CCN(C)CC1)c1ccc(Cl)cc1 (centres unmarked),11.3
3,CCCC[C@@H]1C[C@H]1[C@@H](NC(=O)c1ccco1)c1ccc(Cl)cc1,-50.2
4,Fc1cc(F)c2nc(Nc3nc4cc5c(cc4s3)OCO5)sc2c1,15.2
5,COc1cc(NC(=O)C23CC4CC(C2)CC(n2cnc([N+](=O)[O-])n2)(C4)C3)cc(OC)c1,-66.7
6,CCOc1ccc(CN(C(=O)c2oc3cc(C)ccc3c2C)C2CCS(=O)(=O)C2)cc1 (centres unmarked),-10
7,O=C(/C=C/c1ccccc1)Nc1ccc(NC(=O)c2cccs2)cc1,6.8
8,O=[N+]([O-])c1ccc(N2CCN(c3ccc(Cl)nn3)CC2)c(Cl)c1,-23.7
9,CCN1CCN(C(c2ccccc2)c2nnnn2Cc2ccccc2)CC1.Cl (centres unmarked),-27.4
10,O=C(c1ccncc1)N1CCCC(N2CCN(c3ccc(F)cc3)CC2)C1 (centres unmarked),-44.6
11,CC1(C)COC(Nc2ccc(Cl)cc2)=N1,-35.8
12,COc1cc(COCC(O)CN2CCN(CCN3C(=O)c4cccc5cccc(c45)C3=O)CC2)cc(OC)c1OC.Cl (centres unmarked),-62
13,O=C(NCC1CCCO1)c1ccc2c(=O)n(CC3CCCO3)c(SCC(=O)N3CCCC3)nc2c1 (centres unmarked),3.95
14,Cc1ccccc1NC(=O)COC(=O)c1cccc(S(=O)(=O)N2CCCCC2)c1,-6.55
15,CCCCN1C(Nc2ccccc2)=NC[C@@H]1CC(C)C,-34.5
16,CCOc1ccc(-c2nnn(CC(=O)c3ccc4c(c3)OCCO4)n2)cc1OCC,-1.86
17,O=S(=O)(Cc1ccccc1)Nc1ccc(S(=O)(=O)N2CCCC2)cc1,5.25
18,COc1ccc(C(=O)N/C(=C\c2cn(C)c3ccccc23)C(=O)NCCCn2ccnc2)cc1,26.3
19,Cc1[nH]c2ccccc2c1C(=O)C(C)OC(=O)c1ccc(Cl)nc1 (centres unmarked),-12.9
20,COC(=O)CN(c1ccc(C)cc1)S(=O)(=O)c1ccc(F)cc1,-19.9
21,COc1cc(/C=C/C(=O)O)ccc1OS(=O)(=O)c1c(C)cc(C)cc1C,-43.2
22,O=C1C2CC=CCC2C(=O)N1c1n[nH]c(Cc2ccccc2)n1 (centres unmarked),2.31
23,C=CCn1c(SCc2ccc(C#N)cc2)nnc1-c1cccc(OC)c1,-67.4

row,SMILES,"hERG current change (%, negative = inhibition) at 10uM [%]"
1,Cc1ccccc1C(=O)N1CCN(c2ncnc3c2cnn3-c2ccccc2)CC1,-9.76
2,CCCc1[nH]n(-c2nc3ccccc3s2)c(=O)c1C=NCCCN(CC)CC,-75.9
3,Cc1cccc(CN2CCc3c([nH]c4ccccc34)C2C(C)(C)C)n1 (centres unmarked),3.57
4,COc1ccc(CN2CCN(C(=O)c3cccc4ccccc34)CC2)c(OC)c1OC.O=C(O)C(=O)O,11.9
5,CCS(=O)(=O)NC(C)C(c1cccs1)N1CCN(c2ccc(F)cc2)CC1 (centres unmarked),-8.13
6,Cc1nc([N+](=O)[O-])cn1Cc1cccc([N+](=O)[O-])c1,-8.42
7,CCCN1CCC(=O)N([C@H](CN=[N+]=[N-])CC(C)C)CC1,3.11
8,COc1cc(/C=C2\CCC(C3CCCC3)C2=O)cc(OC)c1OC (centres unmarked),9.98
9,CC(=O)Nc1cccc(NC(=O)c2ccco2)c1,-4.69
10,Cc1cc(C(=O)CSc2ncccn2)c(C)n1-c1cccc(F)c1,-5.48
11,CC(OC(=O)C1CC(=O)N(Cc2ccco2)C1)C(=O)Nc1ccccc1[N+](=O)[O-] (centres unmarked),-19.1
12,NC(=S)N/N=C/c1ccc(C(F)(F)F)cc1,11
13,OC(CNCC1COc2ccccc2O1)COc1ccccc1F (centres unmarked),1.11
14,O=C(NCCCN1CCCC1=O)C(=O)NCC1OCCCN1S(=O)(=O)c1cc(F)ccc1F (centres unmarked),23.8
15,CCOC(=O)c1c(-c2cccs2)csc1NC(C)=O,-1.29
16,Clc1cccc(OCCN2CCN(CCOc3cccc(Cl)c3)CC2)c1,-70.8
17,O=C(CSc1nnc2n(C3CCCC3)c(=O)c3ccccc3n12)N1CCCCCC1,-51.1
18,COc1cc(NC(=O)CCCN2C(=O)NC(C)(C)C2=O)cc(OC)c1,12.2
19,CCOC(=O)N1CCN(C(=O)c2cc3c(=O)n4cccc(C)c4nc3s2)CC1,-9.84
20,Cc1ccc(S(=O)(=O)N2CCN(C)CC2)c(C)c1N(C)S(=O)(=O)c1ccc(Cl)cc1,-68.7
21,CC(C)/C=N\NC(=O)CCCCC(=O)N/N=C/C(C)C,6.11
22,Cc1ccccc1NC(=O)CN1C(=O)S/C(=C\c2ccc(-c3cccc(C(=O)O)c3C)o2)C1=O,23.7
23,NC(=O)C1CCN(C(=O)Cc2ccsc2)CC1,-1.15
